KB-V1 MDR tox: KB-V1 MDR subline cytotoxicity; KB-V1 MDR cells viability, CellTiter-Glo, 72 h; AID 1347076; Potency, µM (top dose mostly 46.1 µM), usual class: cytotoxic; 3.4% of 400,000 active; also: nearly all actives have a fitted effect of over 60% in size
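KB-V1, DMEM (no phenol red) + 10% FBS; cpd pin-transferred, titration series; 72 h, 37 degrees C; CellTiter-Glo, luminescence. Data normalized, curve-fit.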
DT40 TDP1 CPT: DT40-hTDP1 cell growth loss with CPT; chicken DT40 Tdp1-/-;hTDP1 cells + 20 nM CPT, ATP luminescence, 48 h; 12% of 420,000 active; Potency, µM (highest dose often 46.2 µM), for inactives: at the top dose activity change, negative = growth inhibition, hits mostly inhibitors; also: nearly all actives have a fitted effect of over 55% in size
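Cell growth measured by CellTiter-Glo luminescence after a minimum 48 h, 37 C compound exposure with 20 nM CPT in Tdp1-knockout DT40 cells stably expressing hTDP1, seeded 400/well; qHTS titration format.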
DT40 TDP1 no CPT: qHTS for Inhibitors of human tyrosyl-DNA phosphodiesterase 1 (TDP1): qHTS in cells in absence of CPT; DT40 Tdp1-/- hTDP1 cells, no CPT, ATP luminescence, 48 h; Potency, µM (series often up to 46.2 µM), for inactives: at the top dose activity change, negative = growth inhibition, usual class: inhibitors; 15% of 420,000 active; AID 686978, 2013; also: nearly all actives have a fitted effect of over 55% in size
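No-CPT arm: Tdp1-/-;hTDP1 DT40 cells (400/well) plus compounds, incubated ≥48 hr at 37 °C. Readout CellTiter-Glo luminescence.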
KB-3-1 cytotox: KB-3-1 parental cell cytotoxicity; KB-3-1 viability, CellTiter-Glo ATP luminescence, 72 h; Potency, µM (titrated, usually from 46.1 µM), actives largely listed as cytotoxic; 1.4% of 400,000 active; AID 1347075; also: nearly all actives have a fitted effect of over 60% in size
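Viability of parental KB-3-1 cells, measured by CellTiter-Glo luminescence, followed a 72 h incubation at 37 °C with pinned compounds in phenol-red-free DMEM containing 10% FBS.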
HT1080NT lethal: kills 2HG-producing HT-1080-NT fibrosarcoma cells | HT-1080-NT fibrosarcoma viability, CellTiter-Glo ATP luminescence, 48 h | Potency, µM (highest dose often 46.1 µM), for inactives: at the highest dose activity, negative = less viability, most hits filed as cytotoxic | 1.6% of 360,000 active | AID 686970;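 also: NT is the 2HG producing partner of a matched IDH1 knockdown line; 0% = DMSO-treated cells and -100% = media-only wells without cells; nearly all actives have a fitted effect of over 55% in size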
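Read-out is CellTiter-Glo luminescence after 10 minutes at room temperature, following 48 hours' compound treatment of HT-1080-NT cells (750 cells/well, RPMI, 5% FBS, 37 degrees C).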
HT1080 IDH1KD tx: HT-1080 IDH1 knockdown cell toxicity (counter line). HT-1080 IDH1 knockdown viability, ATP luminescence, 48 h. AID 686971. Potency, µM (doses to about 46.1 µM), for the others: top-dose activity, negative = toxicity, hits mostly cytotoxic. 2% of 360,000 active;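 also: 0% = DMSO wells and -100% = cell-free medium wells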
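Cytotoxicity counter-line: IDH1KD HT-1080, 48 h, CellTiter-Glo. Curves classed by r2, magnitude and activity.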
The depositor's hits bear a star; i = inactive; ? = inconclusive; / = no result shown; [ ] = remark or other dose. The list is not random: actives were taken first. Their share in the collection is about 19%. Calls follow the shape of the dose curve; as a rule, active = well fitted curve in the direction sought with a large enough effect; inconclusive = small, poorly fitted or top-dose-only effect, or another doubt; inactive = no such curve, though single readings can be large; an effect the other way counts as inactive or inconclusive. Unless noted, % is scaled to controls: 0 for no effect and ±100 for the full control effect; potency is read from the fitted curve at half-maximal effect.

SMILES	KB-V1 MDR tox	DT40 TDP1 CPT	DT40 TDP1 no CPT	KB-3-1 cytotox	HT1080NT lethal	HT1080 IDH1KD tx
Cc1cc(C)cc(NC(=O)CCS(=O)(=O)c2cccc3nsnc23)c1	i	-5%	9%	i	/	/
CCN(Cc1ccccc1)C(c1cccc(C#N)c1)c1nnnn1C(C)(C)C (configuration not stated)	13µM*	?	23µM*	i	-23%	?
CCn1c(=NC(=O)c2cccc(N3C(=O)CCC3=O)c2)sc2c(C)ccc(OC)c21	i	18µM*	-76%	i	-23%	-10%
Cc1cc(=O)[nH]c(NCCO)n1	i	27%	2%	i	-3%	-9%
CCc1ccc(Nc2cc(C)nc3ncnn23)cc1	?	6%	0%	?	-1%	-10%
O=C(CCNC(=O)C1CCN(S(=O)(=O)c2ccccc2)CC1)NCc1ccc(Cl)c(Cl)c1	?	?	?	i	-5%	-1%
C=CCn1c(SCC(=O)Nc2nccs2)nnc1-c1cc2cccc(OC)c2o1	2.1µM*	?	?	i	?	?
CCN(C(=O)CN1C(=O)NC(c2ccccc2)(c2ccc(C)c(C)c2)C1=O)C1CCS(=O)(=O)C1 (configuration not stated)	i	1%	?	i	-6%	-13%
COc1ccccc1NC(=O)Cc1csc(NC(=S)Nc2ccc(C)cc2)n1	10µM*	?	?	?	6.3µM*	7.1µM*
COc1ccn(C2CCCCO2)c(=O)n1 (configuration not stated)	i	-13%	2%	i	0%	6%
Cc1ccc(-n2ncc(C(=O)N3CCN(c4cccc(C)c4)C(C)C3)c2C2CCN(C(=O)OC(C)(C)C)CC2)cc1 (configuration not stated)	i	15µM*	23µM*	i	/	/
COc1ccc(C2(CNC(=O)C(=O)Nc3ccccc3C)CCCC2)cc1OC	i	23µM*	18µM*	i	/	/
C/C(=N\O)C(=O)C(CN1CCCCC1)CN1CCCCC1	i	2.9µM*	2.6µM*	i	1%	0%
Cc1ccc(-n2c(SCC(=O)NCc3ccccc3)nc3c([nH]c4ccccc43)c2=O)cc1	i	?	-29%	i	/	/
CCc1ccc2ncc(S(=O)(=O)c3ccc(C)c(C)c3)c(N3CCCC3)c2c1	?	23µM*	15µM*	18µM*	?	?
Cc1ccc(C)c(N2CCN(C(=O)c3cc4ccc5cccnc5c4[nH]3)CC2)c1	i	29µM*	?	i	/	/
COc1cc(N2C(=O)CSC23C(=O)N(Cc2ccc(C)cc2)c2ccccc23)cc(OC)c1OC (configuration not stated)	?	/	/	i	/	/
C[C@H](CO)N1C[C@H](C)[C@@H](CN(C)Cc2ccc(Cl)c(Cl)c2)Oc2c(NS(=O)(=O)c3cn(C)cn3)cccc2C1=O	i	7%	?	?	3%	10%
C#CCN(C[C@H]1[C@H](OC(=O)NC2CC2)[C@H](OC(=O)NC2CC2)C[C@H]2C(=O)N(c3ccccc3)C(=O)[C@@H]12)S(=O)(=O)c1ccc(C)cc1	i	-14%	-12%	i	1%	5%
Cc1nccn1CCCN1C(=O)OC2(CCCCC2)C1(C)O (configuration not stated)	?	?	21µM*	i	25%	20%
Cc1ccc(CN2[C@H](C)[C@H](c3ccccc3)OCCS2(=O)=O)cc1	16µM*	?	?	23µM*	/	/
O=C1CCC(c2ccccc2)c2ccccc21 (configuration not stated)	i	-9%	-7%	i	0%	2%
O=C1C=C(c2ccc(-c3ccccc3)c(F)c2)C[C@@H](c2ccc(Cl)cc2)C1	i	21µM*	?	i	-2%	-2%
COC(C[C@@H]1O[C@H]1C(=O)[C@@H](C)OCc1ccccc1)OC	i	18µM*	-70%	?	2%	1%
